# Experimental data taken from PubChem BioAssay.
# Values joined by “and” are separate entries in the source; they are usually repeats but may differ in a detail not shown here. Identical values can stand only once. Active and inactive are the calls of the source.
# Legend:
# [1] = optical density shifts of acrAB sulA E. coli – strain DRC41, OD650, 48 h, E. coli filamentation inducer project, primary screen (AID 1152); settings: higher = more signal, called active from +8 up or from −8 down;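 note: E. coli MC1000 strain DRC41 lacking acrAB efflux pump and sulA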
# [2] = probe aLefty1 binding on compound microarray – biochemical, small-molecule microarray, 635/667 nm fluorescence, primary screen (AID 1153); settings: higher = more signal;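 note: score merges spot fluorescence with signal-to-noise ratio from the scanned slide images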
# [3] = plasmodial surface anion channel blockers, osmotic lysis – cell-based, P. falciparum Indochina, OD700, 1 h, primary screen (AID 1154); settings: P. falciparum Indochina infected RBC osmotic lysis, higher = more signal, called active from +8 up or from −8 down
# [4] = plasmodial surface anion channel blockers, osmotic lysis – cell-based, P. falciparum Indochina, OD700, 2 h, primary screen (AID 1155);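 note: lysis reports solute entry through the parasite surface anion channel PSAC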; settings: P. falciparum Indochina infected erythrocytes, higher = more signal, called active from +8 up or from −8 down
# [5] = changes in parasitized red cell lysis, either direction – P. falciparum Indochina, OD700, 3 h, PSAC antagonist project, primary screen (AID 1156); settings: P. falciparum-infected erythrocytes, osmotic lysis, higher = more signal, called active from +8 up or from −8 down
# [6] = plasmodial surface anion channel blockers, osmotic lysis – cell-based, P. falciparum Indochina, OD700, 18 h, primary screen (AID 1157); settings: P. falciparum Indochina infected erythrocytes, osmotic lysis OD700, 18 h; higher = more signal, called active from +8 up or from −8 down
# [7] = S6 kinase pathway phospho-S6 level changes – cell-based, A549, cytoblot, luminescence, serum-stimulated, primary screen (AID 1158); settings: 5 h, higher = more signal;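 note: serum-stimulated A549 lung adenocarcinoma cells; signal is phosphorylated S6 detected by cytoblot immunostaining with HRP secondary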
# [8] = target: NADPH oxidase 2 (Homo sapiens) (UniProt P04839); assay: compounds shifting NOX2 Amplex Red fluorescence – cell-based, HEK293-NOX2, PMA-stimulated, NOX inhibitor project, primary screen (AID 1159); settings: 45 min, higher = more signal, called active from +8 up or from −8 down; note: test concentration not given here
# [9] = target: NADPH oxidase 4 (Homo sapiens) (UniProt Q9NPH5); assay: compounds shifting NOX4 Amplex Red fluorescence – cell-based, HEK293-NOX4, tetracycline-induced, NOX inhibitor project, primary screen (AID 1160); settings: HEK293-NOX4, Amplex Red H2O2 fluorescence, 45 min; higher = more signal, called active from +8 up or from −8 down
# [10] = target: NADPH oxidase 5 (Homo sapiens) (UniProt Q96PH1); assay: compounds shifting NOX5 Amplex Red fluorescence – cell-based, HEK293-NOX5, NOX inhibitor project, primary screen (AID 1161); settings: HEK293-NOX5, ionomycin, 45 min, higher = more signal
# [11] = compound effects on lung adenocarcinoma cell viability – A549, calcein-AM fluorescence, 48 h, basal, profiling panel (AID 1162); settings: higher = more signal; note: test concentration not given here
# [12] = compound effects on differentiated 3T3-L1 adipocyte viability – cell-based, 3T3-L1 adipocytes, calcein-AM fluorescence, 48 h, basal, profiling panel (AID 1163); settings: 3T3-L1 adipocytes viability, higher = more signal; note: test concentration not given here
# [13] = compound effects on hepatocellular carcinoma cell viability – HepG2, calcein-AM fluorescence, 48 h, basal, profiling panel (AID 1164); settings: higher = more signal; note: test concentration not given here
# [14] = compound effects on multiple myeloma cell viability – MM1S, calcein-AM fluorescence, 48 h, basal, profiling panel (AID 1165); settings: higher = more signal;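 note: viability of MM1S multiple myeloma cells under basal unstimulated conditions; test concentration not given here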
# [15] = calcein-AM signal in unstimulated myeloma cells – cell-based, calcein-AM fluorescence, 48 h, PK04 Diversity Set, profiling panel (AID 1166); settings: RPMI8226 myeloma viability, higher = more signal;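 note: cells grown under basal conditions without added stimulus; test concentration not given here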
# [16] = JC-1 mitochondrial signal, unstimulated HepG2 cells – cell-based, JC-1 fluorescence, 24 h, 100 nL compound, profiling panel (AID 1167); settings: HepG2 mitochondrial potential, higher = more signal; note: test concentration not given here
# [17] = JC-1 mitochondrial signal, unstimulated adipocytes – cell-based, JC-1 fluorescence, 3T3-L1 adipocytes, 24 h, 100 nL compound, profiling panel (AID 1168); settings: JC-1 mitochondrial fluorescence, higher = more signal, called active from +8 up or from −8 down; note: test concentration not given here
# [18] = JC-1 mitochondrial signal, unstimulated myeloma cells – cell-based, JC-1 fluorescence, RPMI8226, 24 h, 100 nL compound, profiling panel (AID 1169); settings: JC-1 mitochondrial potential fluorescence, higher = more signal; note: test concentration not given here
# [19] = JC-1 mitochondrial signal, unstimulated MM1S myeloma – cell-based, JC-1 fluorescence, 24 h, 100 nL compound, profiling panel (AID 1170); settings: MM1S mitochondrial potential, higher = more signal; note: test concentration not given here
# [20] = resazurin metabolic signal in A549 cells – cell-based, resazurin fluorescence, 24 h, PK04 Diversity Set, profiling panel (AID 1171); settings: A549 viability, higher = more signal, called active from +8 up or from −8 down; note: test concentration not given here
# NADPH oxidase 4 (Homo sapiens), sequence (Q9NPH5 whole entry, looked up): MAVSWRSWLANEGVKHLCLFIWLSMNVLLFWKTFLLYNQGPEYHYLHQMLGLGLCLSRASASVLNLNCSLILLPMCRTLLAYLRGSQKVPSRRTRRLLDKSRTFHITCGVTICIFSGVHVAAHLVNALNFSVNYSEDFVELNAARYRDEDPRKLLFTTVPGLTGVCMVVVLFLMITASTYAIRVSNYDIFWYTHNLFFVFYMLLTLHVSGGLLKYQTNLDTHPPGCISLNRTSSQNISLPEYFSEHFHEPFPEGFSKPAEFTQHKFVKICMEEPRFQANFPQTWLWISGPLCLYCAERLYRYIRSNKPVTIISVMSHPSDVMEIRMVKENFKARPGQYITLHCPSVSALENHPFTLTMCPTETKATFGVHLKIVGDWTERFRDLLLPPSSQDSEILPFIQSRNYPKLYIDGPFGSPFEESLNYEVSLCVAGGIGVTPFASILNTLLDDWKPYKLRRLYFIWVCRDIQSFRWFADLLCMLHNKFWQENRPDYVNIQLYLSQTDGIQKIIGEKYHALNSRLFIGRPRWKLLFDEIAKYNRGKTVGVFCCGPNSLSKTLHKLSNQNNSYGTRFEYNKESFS
# NADPH oxidase 2 (Homo sapiens), sequence (P04839 whole entry, looked up): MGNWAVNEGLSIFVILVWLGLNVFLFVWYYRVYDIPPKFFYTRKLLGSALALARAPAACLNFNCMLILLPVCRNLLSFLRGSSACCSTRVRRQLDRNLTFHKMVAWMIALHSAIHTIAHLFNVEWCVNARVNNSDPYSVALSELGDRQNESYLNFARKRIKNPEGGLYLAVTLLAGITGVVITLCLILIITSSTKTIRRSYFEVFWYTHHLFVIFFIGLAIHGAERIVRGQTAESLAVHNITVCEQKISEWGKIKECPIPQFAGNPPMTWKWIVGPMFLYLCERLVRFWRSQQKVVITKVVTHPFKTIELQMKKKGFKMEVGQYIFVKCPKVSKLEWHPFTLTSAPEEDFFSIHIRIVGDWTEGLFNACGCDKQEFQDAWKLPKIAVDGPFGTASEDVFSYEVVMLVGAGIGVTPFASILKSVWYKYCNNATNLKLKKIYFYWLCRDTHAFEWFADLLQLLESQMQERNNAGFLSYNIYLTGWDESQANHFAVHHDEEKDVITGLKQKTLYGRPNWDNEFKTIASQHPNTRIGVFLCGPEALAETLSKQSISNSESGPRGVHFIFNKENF
# NADPH oxidase 5 (Homo sapiens), sequence (Q96PH1 whole entry, looked up): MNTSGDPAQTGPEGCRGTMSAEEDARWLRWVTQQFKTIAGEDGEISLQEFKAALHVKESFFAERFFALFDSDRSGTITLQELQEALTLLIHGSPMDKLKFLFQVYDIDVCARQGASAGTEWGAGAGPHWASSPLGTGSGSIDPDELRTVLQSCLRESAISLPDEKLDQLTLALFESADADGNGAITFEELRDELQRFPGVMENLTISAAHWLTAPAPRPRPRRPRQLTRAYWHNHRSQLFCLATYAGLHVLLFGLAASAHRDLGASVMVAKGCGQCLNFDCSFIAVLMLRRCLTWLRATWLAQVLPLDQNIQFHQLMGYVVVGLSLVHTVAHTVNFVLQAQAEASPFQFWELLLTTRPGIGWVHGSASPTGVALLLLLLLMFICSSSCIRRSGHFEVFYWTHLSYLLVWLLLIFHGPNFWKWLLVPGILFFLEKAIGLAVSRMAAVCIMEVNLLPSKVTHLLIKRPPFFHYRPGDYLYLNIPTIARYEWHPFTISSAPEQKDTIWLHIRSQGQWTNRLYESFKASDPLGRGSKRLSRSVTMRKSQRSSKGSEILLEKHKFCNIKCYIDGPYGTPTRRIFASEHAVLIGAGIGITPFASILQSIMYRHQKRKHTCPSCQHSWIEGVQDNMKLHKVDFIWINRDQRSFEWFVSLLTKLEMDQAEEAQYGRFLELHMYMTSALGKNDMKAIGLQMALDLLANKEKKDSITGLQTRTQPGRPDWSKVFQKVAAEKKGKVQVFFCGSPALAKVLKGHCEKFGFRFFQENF
SMILES,z-score [1],composite z-score [2],z-score [3],z-score [4],z-score [5],z-score [6],z-score [7],z-score [8],z-score [9],z-score [10],z-score [11],z-score [12],z-score [13],z-score [14],z-score [15],z-score [16],z-score [17],z-score [18],z-score [19],z-score [20]
C=CCN(C(=O)C1N(c2c(Cl)cccc2CO)C(=O)C2C(C(=O)O)C3C=CC21O3)c1ccc(OC)cc1 (stereo not given),0.971 (inactive) and 2.55 (inactive),-1.1 and -0.253,2.56 (inactive) and -0.975 (inactive),0.516 (inactive) and -1.35 (inactive),0.336 (inactive) and -0.988 (inactive),0.287 (inactive) and -1.34 (inactive),-0.403 and 1.78,0.868 (inactive) and -0.148 (inactive),-0.286 (inactive) and -0.651 (inactive),-0.136 and 0.192,-0.211 and 1.87,1.02 and 0.581,-0.915 and 1.6,0.972 and -0.224,-0.998 and 0.529,-0.877 and 0.862,-0.955 (inactive) and 0.659 (inactive),-0.106 and -0.544,0.644 and 0.576,-0.475 (inactive) and 1.02 (inactive)
C=CCN(Cc1ccccc1)C(=O)C(c1cccs1)N(C(=O)/C=C\C(=O)O)c1c(Cl)cccc1CO (stereo not given),-0.608 (inactive) and -0.244 (inactive),-0.855 and -0.191,-0.152 (inactive) and -0.0214 (inactive),0.0805 (inactive) and 0.266 (inactive),0.617 (inactive) and -0.39 (inactive),0.306 (inactive) and 0.109 (inactive),0.0278 and -0.193,-0.0842 (inactive) and 0.208 (inactive),-0.662 (inactive) and -0.417 (inactive),0.0528 and 0.284,-0.159 and -0.34,0.036 and -0.0047,-0.876 and -0.217,1.21 and 1.6,1 and -0.538,-0.267 and -0.148,0.426 (inactive) and 0.223 (inactive),-0.917 and 0.247,-0.871 and -0.502,0.351 (inactive) and -0.519 (inactive)
CCCCN1CC=CC23O[C@@H]4C=CCCOC(=O)C4[C@H]2C(=O)N(C(C)CO)[C@@H]3C1=O (stereo not given in full),-0.462 (inactive) and -0.0672 (inactive),-0.007 and 0.0181,1.77 (inactive) and 0.636 (inactive),0.446 (inactive) and 1.06 (inactive),0.874 (inactive) and 1.09 (inactive),0.234 (inactive) and 0.601 (inactive),1.48 and 1.2,1.49 (inactive) and 1.3 (inactive),0.784 (inactive) and 0.359 (inactive),2.31 and 2,-0.301 and -0.336,-0.457 and -0.57,-0.469 and -0.612,1.07 and 0.893,-0.736 and -0.717,-0.494 and -0.753,-0.433 (inactive) and -0.828 (inactive),-0.129 and 0.0982,-0.686 and -0.347,0.237 (inactive) and -0.595 (inactive)
CC(C)=NOC[C@@H](O)COCc1ccco1,0.534 (inactive),0.843,0.159 (inactive),0.365 (inactive),-0.0924 (inactive),0.0967 (inactive),0.566,0.0371 (inactive),0.0915 (inactive),0.125,0.991,-0.611,0.828,0.191,0.313,-0.0938,0.121 (inactive),0.602,-0.391,-0.736 (inactive)
C=CC[C@@H](O)c1ccc(OCCO)cc1,1.23 (inactive) and 1.38 (inactive),-0.259 and -0.191,3.24 (inactive) and 1.36 (inactive),-0.971 (inactive) and -1.24 (inactive),-0.904 (inactive) and -0.902 (inactive),-2.02 (inactive) and -2.07 (inactive),2.74 and 0.965,-0.976 (inactive) and -0.495 (inactive),-0.354 (inactive) and -0.393 (inactive),-1.22 and -0.2,0.589 and 0.923,-0.0396 and 0.764,1.22 and 0.876,1.17 and 1.23,0.834 and -1.19,1.28 and 1.15,-0.53 (inactive) and 0.676 (inactive),0.871 and 0.81,0.00142 and 1.08,-0.707 (inactive) and -0.779 (inactive)
